Rows were chosen to be rich in hits. Some 6.7% of all compounds tested hit in one or more screens of this group.
GDH-TPI counter = inhibits GDH-TPI coupling enzymes, artifact for Mtb FBA screen; inhibition, % at 4.8 µM; actives 1.2% (n = 360,000); GDH-TPI coupled enzyme counterscreen, NADH absorbance; AID 588335; in the data active = inhibition above about 30%;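 note: 0% = DMSO wells and 100% = wells lacking the enzyme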
BoNT-A LC inh2 = inhibitors of Botulinum neurotoxin A light chain protease; inhibition, % at 10 µM; multiplex microsphere protease substrate cleavage, flow cytometry; actives 0.17% (n = 360,000); note: plate controls were buffer without enzyme for full effect and enzyme alone for no effect
BoNT F protease = inhibitors of Botulinum neurotoxin F light chain protease; inhibition, % at 10 µM; Multiplex microsphere protease cleavage assay, flow cytometry; actives 0.22% (n = 360,000); in the data active = inhibition above about 35%, passing the limit was not always enough; inconclusive = no clear call, values can overlap the other calls; note: plate controls were buffer without enzyme for full effect and enzyme alone for no effect
Bead autofluor = flagged as autofluorescent in microsphere protease counterscreen. compound autofluorescence counterscreen, microsphere flow cytometry; active compounds read high. fluorescence intensity (no concentration beside the values). actives 3.1% (n = 360,000); in the data active = fluorescence intensity above about 16000; inconclusive = no clear call, values can overlap the other calls
FBA Mtb inh = inhibits M. tuberculosis FBA enzyme; purified M. tuberculosis FBA, fluorescence read-out; AID 588726; actives 2.3% (n = 360,000); P9WQA3; inhibition, % at 1 µM; in the data active = inhibition above about 27%;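 note: 0% = vehicle and 100% = reference inhibitor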
Target sequence (P9WQA3 whole entry, looked up): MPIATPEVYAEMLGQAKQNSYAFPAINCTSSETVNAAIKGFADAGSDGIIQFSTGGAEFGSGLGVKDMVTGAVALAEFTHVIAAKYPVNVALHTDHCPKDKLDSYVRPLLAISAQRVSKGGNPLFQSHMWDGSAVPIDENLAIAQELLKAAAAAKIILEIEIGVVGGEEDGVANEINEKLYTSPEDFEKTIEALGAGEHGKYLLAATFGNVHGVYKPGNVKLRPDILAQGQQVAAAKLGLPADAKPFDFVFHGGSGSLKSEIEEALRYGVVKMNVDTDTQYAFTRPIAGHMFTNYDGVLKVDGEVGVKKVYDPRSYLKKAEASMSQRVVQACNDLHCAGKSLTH
Anthrax LF inh2 = inhibitors of Bacillus anthracis lethal factor protease; P15917; multiplex microsphere protease cleavage assay, LF; inhibition, % at 10 µM; actives 0.12% (n = 360,000); note: plate controls were buffer without enzyme for full effect and enzyme alone for no effect
* = called active by the depositor; ? = inconclusive; . = no result given; + = active, no number. Cut-off read from the data, not from the text of the source, unless noted: active = inhibition above about 30%; inconclusive = no clear call, values can overlap the other calls; inactive = below that.

SMILES | GDH-TPI counter | BoNT-A LC inh2 | BoNT F protease | Bead autofluor | FBA Mtb inh | Anthrax LF inh2
Cn1c(=O)c2c(nc(CN3CCN(C(=O)c4ccco4)CC3)n2CCc2ccccc2)n(C)c1=O | 2 | 3 | 3 | 21635* | 0 | -1
C=CCn1c(SCC(N)=O)nnc1-c1ccccc1O | 4 | 1 | 18 | 3142 | -1 | 4
C/C(=N\NC(=O)c1nnn(-c2nonc2N)c1CSc1ccccc1)c1cccnc1 | 6 | -1 | -2 | 4550 | 0 | -1
CC1CCCCN1C(=O)COC(=O)C1CCN(S(=O)(=O)c2ccc3c(c2)OCCO3)CC1 (stereo not drawn) | -3 | -46 | -80 | 17025* | 6 | -8
COc1ccc(-c2cc(=O)c3c(O)c(OC)c(OC)c(OC)c3o2)cc1 | 11 | 0 | -5 | 3758 | -1 | 9
Cc1nnc(N/N=C/c2cccc(C(F)(F)F)c2)n1N | 1 | -2 | 1 | 4053 | -5 | 6
C=CCNC(=S)NNC(=O)c1cccn(Cc2ccc(Cl)cc2)c1=O | 20 | ? | ? | ? | 3 | ?
N=C1SC(CC(=O)Nc2ccccc2[N+](=O)[O-])C(=O)N1c1ccccc1 (stereo not drawn) | 1 | -3 | 3 | 3926 | 1 | 1
CCOC(=O)C1CCN(Cc2nc3ccccc3c(=O)n2-c2ccc(F)cc2)CC1 | 7 | . | . | . | 1 | .
Cc1nnc(SCC(=O)N2CCCc3ccccc32)[nH]c1=O | 4 | 1 | 0 | 16177* | 3 | -2
CC(C)(C)c1ccc(OCC(=O)N2CCCCCC2)c(Br)c1 | 1 | 1 | -3 | 3478 | 2 | -3
CCOC(=O)c1cc(OC)c2cccc(CN3CCC(C)(C(=O)NCCOC)C3)c2c1 (stereo not drawn) | 20 | 1 | 3 | 2981 | 28* | -3
O=C(O)Cn1c(P(=O)(O)c2ccccc2)nc2ccccc21 | -2 | 1 | 18 | 4426 | 0 | -3
CCOc1ccc(Nc2nc(NCCN3CCOCC3)nc(OC)n2)cc1 | 0 | ? | 0 | 22883* | 1 | -3
CC(Oc1ccc2oc(-c3ccccc3)c(C(=O)O)c2c1)C(=O)O (stereo not drawn) | 6 | 0 | -1 | 16623* | + | -4
Clc1ccc(-c2cn3ccccc3n2)cc1 | 6 | -2 | ? | 3271 | 22 | 16
O=C(c1ccccc1)N1CCN(Cc2ccc3c(c2)OCO3)CC1 | 3 | -2 | 4 | 3824 | 0 | -10
CCOC(=O)c1c(NC(=O)CSc2nc3ccccc3o2)sc(C)c1C | 6 | ? | 5 | 19163* | 0 | -4
Cc1ccc(NC(=O)CSc2ccc(-c3ccco3)nn2)c(C)c1 | 2 | -1 | -1 | 4470 | 2 | -6
CCC1(C)Cc2ccccc2-c2nc(NCCCO)n(C)c(=O)c21 (stereo not drawn) | -1 | -12 | ? | 6877 | 163* | -6
COc1ccc(C2=NOC(C(=O)Nc3ccc(C)cc3)C2)cc1OC (stereo not drawn) | 7 | 2 | 3 | 21677* | -1 | 3
Cc1cc(C)c2c(n1)sc1c(N3CCN(CCO)CC3)ncnc12 | 18 | -4 | -4 | 17147* | 3 | -7
COc1ccc(-n2c(Cc3cccn3C)nnc2SCC(=O)N2CCCc3ccccc32)cc1 | -10 | 0 | -3 | 10902 | 0 | -2
Cc1cccc(NC(=O)/C=C/c2ccc([N+](=O)[O-])s2)c1 | 2 | 1 | -6 | 2160 | -1 | -1
COc1ccc(C(=O)NCC(=O)OCC(=O)N2CC(C)CC(C)C2)cc1 (stereo not drawn) | 0 | -20 | -389 | 17297* | 1 | 3
SMILES | GDH-TPI counter | BoNT-A LC inh2 | BoNT F protease | Bead autofluor | FBA Mtb inh | Anthrax LF inh2
CC/C(=N\NC(=O)c1ccccc1)c1c(O)n(C2CCCCC2)c(=O)[nH]c1=O | 25 | -2 | 0 | 5549 | 1 | -2
CCOc1ccc2nc(SCC(=O)NCc3ccco3)sc2c1 | -8 | 3 | 4 | 21294* | -8 | 0
CN(CC1CCCN(CCc2ccc(F)cc2)C1)C(=O)CCC(F)(F)F (stereo not drawn) | 11 | -4 | 9 | 3258 | -1 | 14
CC(C)(C)CC(=O)Nc1nnc(CCc2ccccc2)s1 | 11 | 2 | ? | 3321 | 1 | -22
CCCn1c(-c2ccc(OC)cc2)nc2ccccc21 | 4 | -1 | -17 | 7760 | 9 | -6
CC(C)(C)C(=O)Nc1ccccc1C(=O)Nc1cc(Cl)ccc1Cl | -10 | -1 | -1 | 23417* | 0 | -1
Cc1cc(C)nc(N/C(=N\S(=O)(=O)Cc2ccccc2)Nc2cccc(Cl)c2C)n1 | -4 | 0 | -1 | 21814* | -2 | -2
COC(=O)[C@H](CCSC)NC(=O)NCc1cccs1 | 6 | 0 | -14 | 8148 | 5 | -5
Cc1ccc(Cl)cc1Nc1nc(-c2cccnc2)cs1 | -3 | -1 | -2 | 3086 | -2 | -21
COc1ccc(-n2nc(C(=O)NCC(=O)N3CC(C)CC(C)C3)c3ccccc3c2=O)cc1OC (stereo not drawn) | 3 | 0 | 4 | 5609 | 1 | -3
CC(=O)Nc1ccc(NCC(O)COc2ccccc2)cc1 (stereo not drawn) | 6 | 1 | -11 | 2114 | 4 | -4
CCOC(=O)c1cnc(-n2nc(C)cc2C)nc1NCCO | 0 | -1 | -2 | 22604* | 5 | -1
CN(C)c1ccc(C2N3CC4(C)CN2CC(C)(C3)C4O)cc1 (stereo not drawn) | 42* | -1 | 1 | 4567 | 4 | 1
O=C(Nc1cccc2cccnc12)c1ccc(Cl)cc1 | 7 | -4 | 25 | 3848 | 0 | -13
C=CCn1c(Cc2csc(N)n2)nnc1SCC(=O)OCC | 11 | 2 | -2 | 22718* | -1 | 0
COc1ccc(/C=N/NC(=O)c2cccc(NC(=O)c3ccccc3Cl)c2)c(OC)c1 | 31* | 2 | 5 | 2948 | 2 | 3
COCCn1c(C)cc(/C=C(\C#N)C(=O)OC(C)C(=O)Nc2ccc(NC(C)=O)cc2)c1C (stereo not drawn) | 39* | . | . | . | 0 | .
C=CCn1c(SCC(=O)Nc2ccc3c(c2)OCCO3)nnc1-c1ccco1 | 4 | -1 | 1 | 16334* | 4 | -3
COCCNC(=O)Cn1nc(Cc2ccncc2)c2ccccc2c1=O | 6 | -1 | 3 | 3168 | 0 | -2
COc1ccc(C(=O)NCC(=O)N/N=C/C(C)=C/c2ccco2)cc1OC | 41* | 0 | -1 | 1971 | -2 | -1
O=C(Cn1cnc2ccccc2c1=O)OCCCCN1C(=O)c2ccccc2C1=O | -1 | -2 | -5 | 23990* | 8 | -4
COC(=O)c1cc(C(=O)OC)n(Cc2ccc(Cl)cc2Cl)n1 | 11 | ? | 6 | 15198 | 3 | -1
COCc1cc(=O)[nH]c(Nc2nc3ccc(C)cc3o2)n1 | 34* | 0 | -5 | 3174 | 7 | -2
Cc1ccccc1-n1nc2c(c1NC(=O)/C=C\c1ccc3c(c1)OCO3)CSC2 | 32* | 0 | -3 | 5029 | 2 | -1
COC(=O)c1ccc(CSc2nc3ccc(Cl)cc3[nH]2)o1 | 9 | 1 | -8 | 3670 | -4 | 0
CC1CCCN(S(=O)(=O)c2ccc(NC(=O)CCN3C(=O)c4ccccc4C3=O)cc2)C1 (stereo not drawn) | 1 | 1 | ? | 4063 | -1 | 6
Cc1ccc(CC(=O)Nc2ccccc2-c2ccccc2)cc1C | 3 | 1 | -6 | 11163 | 0 | 2
CC(=O)c1c(O)cc(C)n(Nc2nc(C)cc(C)n2)c1=O | 0 | ? | -3 | 21656* | -3 | -2

High-throughput results deposited in PubChem by several laboratories.
